Sampled rows, rich in hits. Any-hit rate of the full collection: about 1.7%.
GLP-1R inv ag: acts as inverse agonist at human GLP-1 receptor. HEK293 GLP-1R CRE-luciferase, luminescence, 24 h; GLP-1R form is constitutively active. Potency, µM (series often up to 38.3 µM), hits mostly inhibitors. P43220. 1.6% of 410,000 active; also: nearly all actives have a fitted effect of over 55% in size
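Assay principle: reduced luminescence from a cAMP-responsive reporter in HEK293 cells co-expressing a constitutively active GLP-1R. Conditions: 24 hr compound incubation, 37 deg C, 5% CO2.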
GLP1R cytotox: cytotoxicity counter-screen for GLP-1 receptor inverse agonists. Potency, µM (highest dose often 38.3 µM), usual class: inhibitors. 0.13% of 410,000 active. HEK293 cAMP-luciferase reporter cells, luminescence, 24 h;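 also: loss of luciferase light is scored as toxicity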
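A 23 nL compound transfer followed 12 hours of cell culture at 37 deg C; exposure then lasted 24 hr. Luciferase assay detection reagent was dispensed and plates read for luminescence after a 12 min room-temperature wait.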
GLP-1R agonist: activates the human GLP-1 receptor | HEK293 GLP-1R CRE-luciferase, luminescence, 4-6 h; cells express a hypersensitive GLP-1R form | Potency, µM (top dose mostly 45.6 µM), hits mostly activators | 0.007% of 380,000 active | AID 624172
PTHR1 ag: activates the human parathyroid hormone receptor PTHR1. Q03431. HEK293 GP2 PTHR1 cells, GloSensor cAMP luminescence, 1 h. Potency, µM (doses to about 115 µM), usual class: activators. 0.075% of 410,000 active. AID 743266; also: nearly all actives have a fitted effect of over 55% in size
Target sequence (Q03431 whole entry, looked up): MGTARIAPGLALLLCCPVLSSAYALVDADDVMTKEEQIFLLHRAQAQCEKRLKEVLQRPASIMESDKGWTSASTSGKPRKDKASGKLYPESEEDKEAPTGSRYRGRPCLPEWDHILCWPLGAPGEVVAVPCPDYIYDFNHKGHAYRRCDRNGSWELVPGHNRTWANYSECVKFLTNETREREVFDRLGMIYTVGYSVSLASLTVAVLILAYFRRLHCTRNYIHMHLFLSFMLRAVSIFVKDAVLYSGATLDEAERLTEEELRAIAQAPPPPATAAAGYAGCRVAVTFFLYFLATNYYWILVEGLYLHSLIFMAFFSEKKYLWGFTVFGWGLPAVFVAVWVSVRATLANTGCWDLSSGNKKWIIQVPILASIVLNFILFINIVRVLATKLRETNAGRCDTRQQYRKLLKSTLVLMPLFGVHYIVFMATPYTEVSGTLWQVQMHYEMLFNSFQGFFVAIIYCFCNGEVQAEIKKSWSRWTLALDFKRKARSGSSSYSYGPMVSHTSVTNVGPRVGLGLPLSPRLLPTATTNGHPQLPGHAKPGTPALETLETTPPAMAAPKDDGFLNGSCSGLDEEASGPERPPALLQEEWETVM
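HEK-293-derived GP2 cells expressing PTHR1 and a GloSensor cAMP reporter, 3,000/well, plated overnight, given luciferin plus IBMX (each 0.5 mM as added) for 1 h at 37 °C, then compound for 1 h at 37 °C. Luminescence was read after 15 min at room temperature.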
Large screens that a line does not name were inactive. Calls follow the shape of the dose curve; as a rule, active = well fitted curve in the direction sought with a large enough effect; inconclusive = small, poorly fitted or top-dose-only effect, or another doubt; inactive = no such curve, though single readings can be large; an effect the other way counts as inactive or inconclusive.

CCOC(=O)c1cccc(NC(=O)CCn2c(-c3ccc(F)cc3)cc(C(=O)OCC)c2C)c1	GLP-1R inv ag 10µM (no result: GLP-1R agonist)
Cc1cc(C(=O)NNc2ccc(F)cc2F)no1	GLP-1R inv ag 2.82µM, GLP1R cytotox inconclusive
Oc1ccccc1C=NNC(=S)NC1CC2C=CC1C2 (stereo unspecified)	GLP-1R inv ag inconclusive, GLP1R cytotox inconclusive
CC1(Cc2ccc(C(F)(F)F)o2)C(=O)Nc2ccc(-c3cccc(C(F)(F)F)c3)cc21 (stereo unspecified)	GLP-1R inv ag 10µM, GLP1R cytotox inconclusive
O=C(NC(=S)N1CCN(c2ccc(Cl)cc2[N+](=O)[O-])CC1)c1cccs1	GLP-1R inv ag 10µM, GLP1R cytotox 5.62µM
Cc1cc(N2CCN(C)CC2)ccc1NC(=O)c1ccc(-c2ccc(Cl)cc2)o1	GLP-1R inv ag 11µM, GLP1R cytotox inconclusive
CCCSc1ccc2nc(-c3ccccc3)cn2c1	GLP-1R inv ag 2.5µM
O=C(CN(Cc1ccco1)S(=O)(=O)c1ccccc1)N/N=C/c1cccc(O)c1	GLP-1R inv ag inconclusive
Cc1cccc2nc(-c3cccnc3)c(Nc3ccc(C(C)C)cc3)n12	GLP-1R inv ag 10µM (no result: GLP-1R agonist)
CC(C)c1nc2cc(Cl)ccc2n(Cc2ccccc2)c1=O	GLP-1R inv ag 7.94µM
CC(C)COc1cccc(C(=O)Nc2ccc(CN3CCOCC3)cc2)c1	GLP-1R inv ag 8.9µM
COc1ccc(Cl)cc1NC(=O)C1CC(=O)N(C2CCCCC2)C1 (stereo unspecified)	GLP-1R inv ag inconclusive
COc1cc(NC(=O)CN2C(=O)C(c3ccc(C)cc3)=NC23CCCCCC3)cc(OC)c1	none (no result: GLP-1R agonist)
CCOCCCNC(=O)c1cc(Sc2cccc(Cl)c2)nc2ccccc12	GLP-1R inv ag inconclusive
CCN(CC)c1ccc(NC(=O)C2CCN(S(=O)(=O)c3cnc[nH]3)CC2)c(C)c1	none (no result: GLP-1R agonist)
Cc1cc(C)cc(NC(=O)C2CCCN(C(=O)c3cnn(-c4ccccc4)c3-n3cccc3)C2)c1 (stereo unspecified)	GLP-1R inv ag 10µM (no result: GLP-1R agonist)
CCC1(c2ccccc2)SCC(c2ccccc2)=NC1=O (stereo unspecified)	GLP-1R inv ag 3.2µM
CC(C)C(=O)Nc1cccc(C(=O)NCc2ccc3c(c2)OCO3)c1	none
O=C(c1ccc(Cl)cc1)c1cc([N+](=O)[O-])ccc1N1CCOCC1	GLP-1R inv ag inconclusive, GLP1R cytotox inconclusive
N/C(Cc1ccc(Cl)cc1)=N\OC(=O)c1ccccc1	GLP-1R inv ag inconclusive, GLP1R cytotox inconclusive, PTHR1 ag inconclusive
CC1(C)CCCN(C(=O)N2c3ccccc3Sc3ccccc32)C1	GLP-1R inv ag 4.47µM
CCN(c1ccccc1)S(=O)(=O)c1cccc(C(=O)NCC2(N(C)C)CCCCC2)c1	GLP-1R inv ag 10µM
COc1ccc(CN(CCC(C)C)S(=O)(=O)c2ccccc2Br)cc1	GLP-1R inv ag 11µM
Cc1nn(C)c2c1c(-c1ccccc1)cc(=O)n2CC(=O)NC(C)C	none (no result: GLP-1R agonist)
Oc1ccccc1-c1nc2c3ccccc3c3ccccc3c2[nH]1	GLP-1R inv ag inconclusive
O=C(CN1CCCC1)N1c2ccccc2Sc2ccccc21	none
COc1ccc(S(=O)(=O)N2CCCCCC2)cc1C(=O)N(C)Cc1ccc(C(C)(C)C)cc1	GLP-1R inv ag 5.62µM
Cc1ccc(NC(=O)CCCn2nc(C)c3sc4ccccc4c3c2=O)c(Cl)c1	none (no result: GLP-1R agonist)
O=C(CNC(=O)Cc1ccccc1)NCC(=O)N1CCN(C(c2ccccc2)c2ccccc2)CC1	GLP-1R inv ag inconclusive
CCCC(=O)N(Cc1cc(=O)[nH]c2ccccc12)c1cccc(C)c1	none
Cc1cccc(S(=O)(=O)N(CC(=O)Nc2ccccc2C)Cc2ccco2)c1	GLP-1R inv ag 8.9µM
CCNC(=S)N(CCc1ccc(S(N)(=O)=O)cc1)C1CC(=O)N(c2ccccc2)C1=O (stereo unspecified)	GLP-1R inv ag inconclusive
CC1CCN(C(=S)NC(=O)c2ccc(C(C)(C)C)cc2)CC1	GLP-1R inv ag 8.9µM, GLP1R cytotox inconclusive
Cc1ccc(N2C(=O)N(CC(=O)Nc3ccc(C)cc3C)C(=O)C2C)cc1 (stereo unspecified)	GLP-1R inv ag inconclusive
CCOc1ccc(CN2CCC(n3nccc3NC(=O)CCCc3ccccc3)CC2)cc1	GLP-1R inv ag inconclusive
COc1ccc(C(c2c(O)ccc3ccccc23)N2CCOCC2)c(OC)c1 (stereo unspecified)	GLP-1R inv ag 10µM, GLP1R cytotox inconclusive
Cc1ccsc1CN(C)CC(=O)Nc1cccc(S(=O)(=O)N(C)c2ccccc2)c1	GLP-1R inv ag 8.9µM
COc1ccc(CN2CCC[C@]3(N[C@H](c4ccc(C(F)(F)F)cc4)[C@@H]4C(=O)N(Cc5ccccc5)C(=O)[C@@H]43)C2=O)cc1	GLP-1R inv ag 8.9µM
Cc1ccc2scc(N3CCCCC3C)c(=O)c2c1 (stereo unspecified)	none (no result: GLP-1R agonist)
CC(=O)c1ccc(N2CCN(C(=O)COc3ccc4c(c3)CCC4)CC2)cc1	none
Cc1cc2oc(C(=O)Nc3sc4c(c3C(=O)NCc3ccco3)CCC4)cc(=O)c2cc1C	none (no result: GLP-1R agonist)
O=C(CSc1nc2ccccc2nc1Cc1ccccc1F)Nc1cccc(C(F)(F)F)c1	none (no result: GLP-1R agonist)
Cc1ccc(NC(=O)c2nc(S(C)(=O)=O)ncc2N(Cc2ccco2)Cc2ccccc2F)c(C)c1	none (no result: GLP-1R agonist)
CC(=O)Nc1cc(-c2nc3ccccc3s2)ccc1C	none (no result: GLP-1R agonist)
CCc1cc(-c2nnn(-c3cc(C(C)C)ccc3C)c2CC)ccc1-c1cn(CCc2c[nH]c3ccccc23)nn1	GLP-1R inv ag 2.5µM
CC(C)(C)c1ccc(C(=O)NC(=S)N2CCCC2)cc1	none
Cc1cc(C)c(S(=O)(=O)NC2CC(C)(C)NC(C)(C)C2)cc1Br	GLP-1R inv ag 11.2µM
O=C1C=CC2(O[C@H](c3ccccc3)[C@@H](c3ccccc3)O2)[C@H](Sc2ccccc2O)C1	GLP-1R inv ag inconclusive, GLP1R cytotox 4.5µM
CC1CC(C)CN(C(=O)c2ccc3c(c2)N(Cc2ccccc2)CCS3)C1 (stereo unspecified)	GLP-1R inv ag 11µM
CCOc1ccc(NC(=O)c2c(NC(=O)c3ccccc3F)sc3c2CCC3)cc1	none (no result: GLP-1R agonist)
Cc1cc(Nc2cccc(Cl)c2)nc2ccc(NC(=O)c3cccc(N(C)C)c3)cc12	GLP-1R inv ag 5.6µM
Cc1cccc(Nc2nnc(SCC(=O)NC3CCCc4ccccc43)s2)c1C (stereo unspecified)	GLP-1R inv ag 8.9µM
COC(c1ccccc1)c1nnc(CCC(=O)N(C)CCOc2ccccc2)o1 (stereo unspecified)	GLP-1R inv ag inconclusive
CCCCc1oc2ccc(NS(C)(=O)=O)cc2c1C(=O)c1ccc(OCCCN(CCCC)CCCC)cc1	none (no result: GLP-1R inv ag, GLP1R cytotox, PTHR1 ag)
CN(C)c1nccc(N(Cc2ccccc2)Cc2ccccc2)c1C#N	GLP-1R inv ag 11µM
Cc1ccc2c(c1)c1c(n2CC(O)CNC(C)(C)C)CCCC1 (stereo unspecified)	GLP-1R inv ag 10µM
Cc1nc2nc(SCC(=O)NCCCN3CCCC3)nn2c(C)c1Cc1ccccc1Cl	GLP-1R inv ag 6.3µM

Bioassay records (PubChem)
